Data published in the supplement of paper PMC8975748.
Structures can show the parent of a compound that is named as a salt. ± gives the standard deviation of the averaged measurements.

Experiments:
[1] = system: Saccharomyces cerevisiae BY4741 SeMeCo community; assay: mean cell size (pixel area) (pixels); higher = larger cells; conditions: 10 µM; 24 h; SM minimal medium
Procedure, shortened: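 Harmony analysis of automated confocal images of paraformaldehyde-fixed yeast gave the mean cell pixel area per well. The yeast was a Saccharomyces cerevisiae BY4741 community carrying four plasmids, each with a fluorescent marker and each complementing one auxotrophy, incubated for 24 h in SM medium containing drug at a final 10 µM in 384-well plates. Results are averaged over 3 replicates. Same SeMeCo high-content imaging drug screen: Selleck FDA-approved drugs at 10 µM, 24 h in SM medium, 384-well plates, 3 replicates.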

[2] = system: Saccharomyces cerevisiae BY4741 SeMeCo community; assay: z-score of prototroph abundance vs DMSO median; higher = larger share of this subpopulation than in DMSO controls; conditions: 10 µM; 24 h; SM minimal medium; subpopulation (auxotrophy): Prototroph
Procedure, shortened: (§1)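 A Saccharomyces cerevisiae BY4741 community carried four plasmids, each restoring one auxotrophy and encoding a distinct fluorescent protein. It was pre-grown overnight to OD600 1.0, diluted to 0.3, and 70 µl was added to 384-well plates acoustically predosed with library drugs (10 µM final), then grown 24 h in minimal SM medium. Cells were paraformaldehyde-fixed and imaged by automated confocal microscopy, with single-auxotroph fluorescent strains setting thresholds and autofluorescence correction. Each subpopulation's abundance was scored as a z-score against the vehicle-well median.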

[3] = system: Saccharomyces cerevisiae BY4741 SeMeCo community; assay: z-score of subpopulation abundance vs DMSO median, subpopulation auxotrophic for M; higher = larger share of this subpopulation than in DMSO controls; conditions: 10 µM; 24 h; SM minimal medium; subpopulation (auxotrophy): M
Procedure, shortened: as §1

[4] = system: Saccharomyces cerevisiae BY4741 SeMeCo community; assay: z-score of subpopulation abundance vs DMSO median, subpopulation auxotrophic for L; higher = larger share of this subpopulation than in DMSO controls; conditions: 10 µM; 24 h; SM minimal medium; subpopulation (auxotrophy): L
Procedure, shortened: as §1

[5] = system: Saccharomyces cerevisiae BY4741 SeMeCo community; assay: z-score of subpopulation abundance vs DMSO median, subpopulation auxotrophic for U; higher = larger share of this subpopulation than in DMSO controls; conditions: 10 µM; 24 h; SM minimal medium; subpopulation (auxotrophy): U
Procedure, shortened: as §1

[6] = system: Saccharomyces cerevisiae BY4741 SeMeCo community; assay: z-score of subpopulation abundance vs DMSO median, subpopulation auxotrophic for H; higher = larger share of this subpopulation than in DMSO controls; conditions: 10 µM; 24 h; SM minimal medium; subpopulation (auxotrophy): H
Procedure, shortened: as §1

[7] = system: Saccharomyces cerevisiae BY4741 SeMeCo community; assay: z-score of subpopulation abundance vs DMSO median, subpopulation auxotrophic for LU; higher = larger share of this subpopulation than in DMSO controls; conditions: 10 µM; 24 h; SM minimal medium; subpopulation (auxotrophy): LU
Procedure, shortened: as §1

[8] = system: Saccharomyces cerevisiae BY4741 SeMeCo community; assay: z-score of subpopulation abundance vs DMSO median, subpopulation auxotrophic for LM; higher = larger share of this subpopulation than in DMSO controls; conditions: 10 µM; 24 h; SM minimal medium; subpopulation (auxotrophy): LM
Procedure, shortened: as §1

[9] = system: Saccharomyces cerevisiae BY4741 SeMeCo community; assay: z-score of subpopulation abundance vs DMSO median, subpopulation auxotrophic for HM; higher = larger share of this subpopulation than in DMSO controls; conditions: 10 µM; 24 h; SM minimal medium; subpopulation (auxotrophy): HM
Procedure, shortened: as §1

[10] = system: Saccharomyces cerevisiae BY4741 SeMeCo community; assay: z-score of subpopulation abundance vs DMSO median, subpopulation auxotrophic for HU; higher = larger share of this subpopulation than in DMSO controls; conditions: 10 µM; 24 h; SM minimal medium; subpopulation (auxotrophy): HU
Procedure, shortened: as §1

[11] = system: Saccharomyces cerevisiae BY4741 SeMeCo community; assay: z-score of subpopulation abundance vs DMSO median, subpopulation auxotrophic for HL; higher = larger share of this subpopulation than in DMSO controls; conditions: 10 µM; 24 h; SM minimal medium; subpopulation (auxotrophy): HL
Procedure, shortened: as §1

[12] = system: Saccharomyces cerevisiae BY4741 SeMeCo community; assay: z-score of subpopulation abundance vs DMSO median, subpopulation auxotrophic for HLU; higher = larger share of this subpopulation than in DMSO controls; conditions: 10 µM; 24 h; SM minimal medium; subpopulation (auxotrophy): HLU
Procedure, shortened: as §1

[13] = system: Saccharomyces cerevisiae BY4741 SeMeCo community; assay: z-score of subpopulation abundance vs DMSO median, subpopulation auxotrophic for HUM; higher = larger share of this subpopulation than in DMSO controls; conditions: 10 µM; 24 h; SM minimal medium; subpopulation (auxotrophy): HUM
Procedure, shortened: as §1

[14] = system: Saccharomyces cerevisiae BY4741 SeMeCo community; assay: z-score of subpopulation abundance vs DMSO median, subpopulation auxotrophic for LUM; higher = larger share of this subpopulation than in DMSO controls; conditions: 10 µM; 24 h; SM minimal medium; subpopulation (auxotrophy): LUM
Procedure, shortened: as §1

[15] = system: Saccharomyces cerevisiae BY4741 SeMeCo community; assay: z-score of subpopulation abundance vs DMSO median, subpopulation auxotrophic for HLUM; higher = larger share of this subpopulation than in DMSO controls; conditions: 10 µM; 24 h; SM minimal medium; subpopulation (auxotrophy): HLUM
Procedure, shortened: as §1

[16] = system: Saccharomyces cerevisiae BY4741 SeMeCo community; assay: z-score of subpopulation abundance vs DMSO median, subpopulation auxotrophic for UM; higher = larger share of this subpopulation than in DMSO controls; conditions: 10 µM; 24 h; SM minimal medium; subpopulation (auxotrophy): UM
Procedure, shortened: as §1

Row | Structure (SMILES) | mean cell size [1] | z-score of prototroph abundance [2] | z-score of subpopulation abundance [3] | z-score of subpopulation abundance [4] | z-score of subpopulation abundance [5] | z-score of subpopulation abundance [6] | z-score of subpopulation abundance [7] | z-score of subpopulation abundance [8] | z-score of subpopulation abundance [9] | z-score of subpopulation abundance [10] | z-score of subpopulation abundance [11] | z-score of subpopulation abundance [12] | z-score of subpopulation abundance [13] | z-score of subpopulation abundance [14] | z-score of subpopulation abundance [15] | z-score of subpopulation abundance [16]
1 | Nc1nc(/C(=C/CC(=O)O)C(=O)N[C@@H]2C(=O)N3C(C(=O)O)=CCS[C@H]23)cs1 [Ceftibuten dihydrate] | 12.6 ± 0.21 | 0.52 | 0.21 | 0.22 | -0.28 | -0.33 | -0.12 | 0.1 | -0.56 | -0.31 | -0.1 | -0.13 | -1.27 | 0.4 | 0.51 | 
2 | Cn1nnc(-c2ccc(-c3ccc(N4C[C@H](COP(=O)(O)O)OC4=O)cc3F)cn2)n1 [Tedizolid Phosphate] | 12.5 ± 0.29 | 1.14 | -0.15 | -1.36 | 0.63 | -0.61 | -0.94 | -2.14 | -0.87 | -0.46 |  | -0.8 | -0.98 | -1.05 | -0.73 | -0.77
3 | CC(C)COCC(CN(Cc1ccccc1)c1ccccc1)N1CCCC1 (centres undefined) [Bepridil hydrochloride] | 12.5 ± 0.16 | -1.24 | -0.18 | 0.85 |  | 1.08 | 1.16 | -0.16 | 0.11 | 0.45 | 1.07 | 0.92 | 1.35 | 1.57 | 2.72 | 0.18
4 | Cc1ccc(Sc2ccccc2N2CCNCC2)c(C)c1 [Vortioxetine] | 12.18 ± 0.097 | 0.02 | 0.08 | -0.09 | -0.12 | -0.14 | -0.19 | -0.16 |  | 0.9 | 0.77 | 0.51 | 0.6 |  | -0.06 | 0.26
5 | CC1(C)[C@H](C(=O)O)N2C(=O)C[C@H]2S1(=O)=O [Sulbactam] | 12.3 ± 0.16 | 0.75 | 0.57 | 0.57 | -0.63 | -0.12 | -0.53 |  | -0.43 | -0.07 | -0.53 | -0.86 | -0.35 | -0.1 | -0.44 | -0.39
6 | COc1ccc2cc3[n+](cc2c1OC)CCc1cc2c(cc1-3)OCO2 [Berberine Sulfate] | 12.3 ± 0.28 |  | 0.74 | -1.84 | 1.36 | -0.31 | -0.21 | -0.28 | 0.24 | 0.8 | -0.5 | 0.06 | 0.71 | -0.27 | -0.34 | 0.73
7 | NC(=NCCCCCCN=C(N)N=C(N)Nc1ccc(Cl)cc1)N=C(N)Nc1ccc(Cl)cc1 [Chlorhexidine?2HCl] | 11.38 ± 0.084 | 1.92 | -3.42 | 0.63 | -2.8 | 2.59 | -1.64 | 0.28 | -2.23 | 0.25 | 2.14 | 3.88 | -0.7 | 2.03 | 4.27 | -3.13
8 | C[C@@H](O)[C@H]1C(=O)N2C(C(=O)O)=C(S[C@@H]3CN[C@H](C(=O)N(C)C)C3)[C@H](C)[C@H]12 [Meropenem] | 12.4 ± 0.19 | 0.37 | -0.33 | 0.05 | -0.22 | -0.03 | -0.26 | -0.29 | 0.18 | -0.01 | -0.23 | 0.14 | 0.12 | -0.39 | -0.68 | -0.33
9 | CC/C(=C(\c1ccccc1)c1ccc(OCCN(C)C)cc1)c1ccccc1 [Tamoxifen] | 11.75 ± 0.092 | -0.91 | 0.18 | 0.96 | -0.18 | 1.57 | 0.89 | 1.82 | 0.93 |  | 0.95 | 0.93 | 0.85 | 0.23 | 0.09 | 0.21
10 | CC[C@@H]1/C=C(\C)C[C@H](C)C[C@H](OC)[C@H]2O[C@@](O)(C(=O)C(=O)N3CCCC[C@H]3C(=O)O[C@H](/C(C)=C/[C@@H]3CC[C@H](Cl)[C@H](OC)C3)[C@H](C)[C@@H](O)CC1=O)[C@H](C)C[C@@H]2OC [Pimecrolimus] | 11.6 ± 0.16 |  | 1.75 | 3.91 | -1.72 | 1.91 | -0.41 | 4.26 | 1.95 | -0.6 | 4.57 | 1.88 | 0.94 | 4.36 |  | -0.8
11 | OCCN(CCO)c1nc(N2CCCCC2)c2nc(N(CCO)CCO)nc(N3CCCCC3)c2n1 [Dipyridamole] | 12.5 ± 0.14 | 1.3 | 5.88 | 4.21 | -6.98 |  | -7.03 | 10.9 | 6.49 | -7.22 | 6.01 | -3.69 | -6.13 | -4.38 | -1.34 | -8.15
12 | CC(C(=O)O)c1ccc(C(=O)c2cccs2)cc1 (centres undefined) [Suprofen] | 12.4 ± 0.17 | 0.24 | -0.68 | 0.48 |  | -0.25 | -0.41 | 0.42 | -0.73 | -0.02 |  | 0.03 | -1.16 |  | -0.2 | -0.8
13 | O=C(Nc1c(Cl)cncc1Cl)c1ccc(OC(F)F)c(OCC2CC2)c1 [Roflumilast] | 12.4 ± 0.14 | 0.36 | 0.29 | -0.2 | 0.07 | -0.65 | 0.34 | -0.1 | -0.18 | 0.22 | -0.5 | -0.37 | -0.17 | -0.56 | -0.84 | 0.24
14 | C#C[C@]1(O)CC[C@H]2[C@@H]3CCC4=CC(=O)CC[C@@H]4[C@H]3CC[C@@]21CC [Levonorgestrel] | 12.4 ± 0.16 | 0.69 | -0.18 | -0.24 | 0.3 | -0.72 | -0.04 |  | -0.99 | -0.13 | -0.95 | 0.05 | -0.08 | -0.68 | -0.86 | -0.13
